FBA Mtb inh: inhibitors of M. tuberculosis fructose-bisphosphate aldolase. purified M. tuberculosis FBA, fluorescence read-out. AID 588726. inhibition, % at 1 µM. hit rate 2.3% among 360,000; in the data active means inhibition above about 27%;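 further: 0% = vehicle and 100% = reference inhibitor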
Target sequence (P9WQA3 whole entry, looked up): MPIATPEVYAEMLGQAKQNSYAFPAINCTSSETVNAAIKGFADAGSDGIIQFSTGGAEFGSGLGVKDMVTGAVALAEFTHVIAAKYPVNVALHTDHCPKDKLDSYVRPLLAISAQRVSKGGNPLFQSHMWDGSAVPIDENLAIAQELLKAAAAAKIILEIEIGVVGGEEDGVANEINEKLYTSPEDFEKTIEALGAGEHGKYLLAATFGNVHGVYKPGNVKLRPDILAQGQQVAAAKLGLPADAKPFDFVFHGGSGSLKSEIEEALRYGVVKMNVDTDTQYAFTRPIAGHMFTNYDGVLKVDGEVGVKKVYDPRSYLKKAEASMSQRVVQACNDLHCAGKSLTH
Mtb BioA inh: blocks M. tuberculosis BioA enzyme activity; purified M. tuberculosis BioA enzyme, plate reader; inhibition, % at 9.99 µM; hit rate 0.096% among 360,000; AID 602481; in the data active means inhibition above about 40%; inconclusive means no clear call, values can overlap the other calls
FadD28 binding: inhibitors of Mycobacterium tuberculosis FadD28 bisubstrate binding | inhibition, % at 12.5 µM | FadD28 bisubstrate probe binding, fluorescence polarization | hit rate 0.22% among 360,000; in the data active means inhibition above about 8.5%, passing the limit was not always enough; inconclusive means no clear call, values can overlap the other calls
SARS 3CLpro inh: SARS-CoV 3CLpro protease inhibition. inhibition, % at 6 µM. hit rate 0.14% among 290,000. P0C6X7. recombinant SARS-CoV 3CLpro, quenched FRET peptide cleavage. AID 1706; in the data active means inhibition above about 12%
GDH-TPI inh: GDH-TPI coupled enzyme inhibition counter-screen | hit rate 1.2% among 360,000 | GDH-TPI coupled enzyme counterscreen, NADH absorbance | inhibition, % at 4.8 µM | AID 588335; in the data active means inhibition above about 30%;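 further: 0% = DMSO wells and 100% = wells lacking the enzyme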
The depositor's hits bear a star; ? = inconclusive; / = not tested or not shown; + = active, no number. An excerpt weighted towards active compounds, which were near 3.1% of everything screened.

SMILES | FBA Mtb inh | Mtb BioA inh | FadD28 binding | SARS 3CLpro inh | GDH-TPI inh
COc1cccc(S(=O)(=O)N[C@H]2CC[C@H](CCNC(=O)Cc3ccncc3)O[C@@H]2CO)c1 | / | -3 | / | / | /
O=C(NNC(=O)c1cc2cc3ccccc3nc2s1)c1ccc(F)cc1 | 5 | -2 | -1 | 4 | 34*
CO[C@H]1CN(C)C(=O)c2cc(NC(=O)Nc3ccc(F)cc3)ccc2OC[C@H](C)NC[C@H]1C | / | -1 | / | / | /
OC[C@@H]1[C@H](c2ccc(C#CC3(O)CCCC3)cc2)[C@H]2CN(Cc3cccnc3)CCCCN12 | / | -4 | / | / | /
CC(C)NC(=O)N(C)C[C@@H]1OCCCC[C@@H](C)Oc2ccc(NC(=O)C3CCCCC3)cc2C(=O)N([C@@H](C)CO)C[C@@H]1C | / | 0 | / | / | /
CN(C)C(=O)C[C@H]1CC[C@H]2[C@@H](COc3ccc(NC(=O)Nc4cccc(Cl)c4)cc3C(=O)N2C)O1 | / | 3 | / | / | /
O=C1CS/C(=N/N=C/c2ccco2)N1Cc1ccc(F)cc1 | -1 | 1 | -3 | 2 | 38*
O=C(N/N=C\c1ccc2c(c1)OCO2)c1ccco1 | 4 | / | -3 | 1 | 43*
COCC(=O)Nc1ccc2c(c1)[C@@H]1C[C@@H](CC(=O)NCc3ccccn3)O[C@@H](CO)[C@@H]1O2 | / | -1 | / | / | /
O=C(CN1CCN(Cc2ccccc2)CC1)N/N=C/C=C/c1ccco1 | 0 | / | 0 | 7 | 33*
CNC[C@H]1Oc2cc(C#CC3(O)CCCC3)ccc2S(=O)(=O)N([C@H](C)CO)C[C@@H]1C | / | 3 | / | / | /
Clc1ccc(OCCCCN2CCCCC2)cc1 | 4 | 5 | 0 | 2 | 10
COCC(=O)Nc1ccc2c(c1)C(=O)N(C)[C@@H]1CC[C@H](CC(=O)O)O[C@@H]1CO2 | / | 0 | / | / | /
CCCCCCCCCCCCCCCC[n+]1cccc(C(=O)N(CC)CC)c1 | 4 | 18 | 14* | 4 | 11
Cc1cc(OCC(=O)Nc2ccccn2)c2c(C)c(C)c(=O)oc2c1 | 11 | -2 | -2 | 2 | -6
C[C@H](CO)N1C[C@H](C)[C@@H](CN(C)C(=O)Nc2cccc3ccccc23)OCCCC[C@H](C)Oc2ccc(NS(=O)(=O)c3cccs3)cc2C1=O | / | -1 | / | / | /
COc1ccccc1-c1coc2c(CN3CCN(CCO)CC3)c(O)ccc2c1=O | 152* | -1 | -2 | -2 | 16
Nc1ccc2oc(-c3ccc4nc[nH]c4c3)nc2c1 | 6 | 2 | -6 | 0 | 31*
Nc1nc(SCC(=O)N2N=C3/C(=C\c4ccco4)CCCC3C2c2ccco2)n[nH]1 (configuration not stated) | -1 | / | -2 | / | 33*
BrC(/C=C\c1ccccc1)=N/Nc1nc(N2CCOCC2)nc(N2CCOCC2)n1 | -3 | / | 0 | -1 | 45*
O=C1C(Cl)=C(N2CCOCC2)C(=O)N1c1ccccc1Cl | -1 | -1 | 0 | 4 | 36*
CCCCC(=O)Nc1ccc(C(=O)NNC(=S)NC(=O)c2ccccc2[N+](=O)[O-])cc1 | 0 | -3 | -2 | -3 | 38*
N#C/C(=C\c1ccc(F)cc1)c1n[nH]c(Cn2cncn2)n1 | 4 | / | 0 | -5 | 20
O=c1c(-c2nnc(SCc3ccc(Cl)cc3)o2)cccn1Cc1ccccc1 | 176* | 1 | -5 | 3 | 23
Nc1c(C(=O)NCc2ccco2)c2nc3ccccc3nc2n1CCc1ccccc1F | 70* | 4 | -20 | 2 | 8
SMILES | FBA Mtb inh | Mtb BioA inh | FadD28 binding | SARS 3CLpro inh | GDH-TPI inh
O=c1cc(-c2ccc3c(c2)OCO3)oc2ccccc12 | 22 | 0 | -4 | -4 | 39*
COC(=O)c1sccc1-c1ccc(C(N)=O)o1 | / | / | / | -1 | /
O=C1CC(c2ccc(O)c(O)c2)Oc2cc(O)cc(O)c21 (configuration not stated) | 6 | 0 | -5 | / | 31*
C[C@H](CO)N1C[C@H](C)[C@@H](CN(C)Cc2ccncc2)Oc2ccc(NS(=O)(=O)c3cccs3)cc2CC1=O | / | 0 | / | / | /
C=C[C@H](OC)[C@@H](OC(=O)Nc1ccc(SC)cc1)c1ccc(OCCO)cc1 | / | 0 | / | / | /
COc1ccc2[nH]c3nc(SCC(=O)NNC(=O)c4ccc(OC)c(OC)c4)nnc3c2c1 | 0 | -3 | -1 | 5 | 41*
Nc1ccc(-c2ncc(-c3ccccc3)o2)cc1 | + | 0 | 4 | -2 | 27
O=c1c2ccccc2nc(/C=C/c2ccc(Br)cc2)n1CCO | 3 | 0 | -1 | / | 35*
C[C@H](CO)N1C[C@H](C)[C@H](CN(C)C(=O)CC2CC2)Oc2cc(C#CC(C)(C)O)ccc2S1(=O)=O | / | 2 | / | / | /
COc1ccc(S(=O)(=O)N(C)C[C@@H]2OCCCC[C@@H](C)Oc3ccc(NS(=O)(=O)c4cccs4)cc3C(=O)N([C@@H](C)CO)C[C@H]2C)cc1 | / | 4 | / | / | /
O=C(NCc1ccccc1)c1ccc(Oc2ccc(C(=O)NCc3ccccc3)cc2)cc1 | -3 | -1 | -3 | -4 | -8
COc1cc2cc(C(N)=O)c(N)nc2cc1OC | + | -1 | ? | -1 | -2
Cc1noc(NS(=O)(=O)c2ccc(NC(=O)c3cnc4n(c3=O)CCS4)cc2)c1C | -4 | / | -1 | -1 | 34*
C[C@H]1CN([C@@H](C)CO)C(=O)c2cc(NC(=O)C3CCCCC3)ccc2O[C@H]1CN(C)Cc1ccc(Cl)c(Cl)c1 | / | -2 | / | / | /
OC[C@H]1[C@@H](c2ccc(C#CC3(O)CCCC3)cc2)[C@H]2CN(Cc3cccnc3)CCCCN21 | / | -5 | / | / | /
COc1ccc(-c2ccc(C#N)c(SCC(=O)NCc3ccco3)n2)cc1OC | + | 0 | -2 | 2 | 46*
CC(C)NC(=O)Nc1ccc2c(c1)CC(=O)N([C@@H](C)CO)C[C@H](C)[C@@H](CN(C)CC1CC1)O2 | / | -1 | / | / | /
Cc1ccc(SCc2cn3cccnc3n2)cc1 | 0 | -1 | -1 | -1 | 10
N#Cc1nc(-c2ccco2)oc1N1CCC(C(N)=O)CC1 | 124* | 1 | -3 | 0 | 10
CCCc1nnc(NC(=O)C(=O)NCCN(C)C)s1 | 2 | -1 | 1 | 2 | 31*
COc1ccc(-c2c(-c3cc(OC)cc(OC)c3)n(C)c3ccc(-c4cc(F)cc(OC)c4)cc23)cc1 | 6 | 0 | -1 | / | 12
CN1c2ccc(C#Cc3ccc(F)cc3)cc2[C@@H]2[C@@H](CCN2S(=O)(=O)c2ccccc2F)[C@H]1CO | / | 4 | / | / | /
COc1cccc(-c2cc(-c3cccnc3)nc(N)c2C#N)c1 | 127* | 0 | -2 | 5 | 12
CCCNC(=O)N1C[C@H](C)[C@H](OC)CN(C)C(=O)c2ccc(NS(C)(=O)=O)cc2OC[C@@H]1C | / | 0 | / | / | /
CCC(=O)N1CC[C@@H]2[C@H](CO)Nc3ccc(C#Cc4cccnc4)cc3[C@@H]21 | / | 2 | / | / | /

Screening results as filed in PubChem.
